Screening data deposited in PubChem BioAssay by National Center for Advancing Translational Sciences (NCATS).
a7 integrin act: activates integrin-mediated alleviation for muscular dystrophy | alpha7betagal myoblasts, beta-gal FDG fluorescence, 48 h | Potency, µM (doses to about 38.3 µM), inactives show top-dose activation, usual class: activators | hit rate 0.064% among 350,000 | AID 624291;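 note: potency is the fitted concentration of half-maximal effect; 100% = response of the positive control SU9516; nearly all actives have a fitted effect of over 60% in size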
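alpha7betagal+/- myoblasts (passage 13, 250/well) treated 48 h at 37C with compounds at 1:260 dilution of DMSO stock. Lysed, then beta-galactosidase activity read as FDG fluorescence (ex 480/em 540) after 30 min, with pre-read for autofluorescence.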
Pin1 inh: human Pin1 inhibition; Q13526; Pin1 FP peptide displacement, HiFluor488, 10 min; Potency, µM (titrated, usually from 115 µM), without a hit: at the top dose activity, negative = inhibition, hits mostly inhibitors; hit rate 0.009% among 390,000; AID 504891; active = well fitted inhibition curve with a large enough effect in the polarisation, with a control signal flat, not every such curve was filed as active; inconclusive = small, poorly fitted or top-dose-only effect, or effect the other way, or a change in a side signal; inactive = no such curve, though single readings can be large or run the other way; the % refers to the polarisation; note: potency is the fitted concentration of half-maximal effect; % is set by controls: 0 for no effect and ±100 for the full control effect
Target sequence (Q13526 whole entry, looked up): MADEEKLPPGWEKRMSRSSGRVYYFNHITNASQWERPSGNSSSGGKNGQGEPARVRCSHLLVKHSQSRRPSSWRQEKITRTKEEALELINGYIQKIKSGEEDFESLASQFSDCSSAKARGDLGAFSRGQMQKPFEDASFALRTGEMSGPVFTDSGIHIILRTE
PKM2 activator: PKM2 (human) enzyme activation | P14618 | purified PKM2, Kinase-Glo ATP luminescence, activation; response scale: 0% is enzyme alone, no compound | Potency, µM (series often up to 57.5 µM), without a hit: at the top dose activation, actives largely listed as activators | hit rate 0.34% among 260,000; note: potency is the fitted concentration of half-maximal effect; % is set by controls: 0 for no effect and ±100 for the full control effect; nearly all actives have a fitted effect of over 55% in size
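Purified hPK-M2 (>95%) run at intermediate activity with 0.1 mM ADP and 0.5 mM PEP in 50 mM imidazole pH 7.2, KCl, MgCl2; 1 h room temperature. ATP formed read by Kinase-Glo luminescence; normalized to uninhibited and no-enzyme controls.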
ClpP mod: qHTS Assay for Activators of ClpP; ATP-dependent Clp protease proteolytic subunit (Bacillus subtilis (strain 168)), P80244; purified B. subtilis ClpP, FRET peptide cleavage, 20 min; Potency, µM (titrated, usually from 57.5 µM), without a hit: top-dose activity change, negative = active; hit rate 1.9% among 340,000; active = well fitted falling curve with a large enough effect; inconclusive = small, poorly fitted or top-dose-only effect; inactive = no such curve, though single readings can be large or run the other way; note: potency is the fitted concentration of half-maximal effect; the source files actives as falling curves though it sought activators and does not explain the sign; nearly all actives have a fitted effect of over 65% in size
Target sequence (P80244 whole entry, looked up): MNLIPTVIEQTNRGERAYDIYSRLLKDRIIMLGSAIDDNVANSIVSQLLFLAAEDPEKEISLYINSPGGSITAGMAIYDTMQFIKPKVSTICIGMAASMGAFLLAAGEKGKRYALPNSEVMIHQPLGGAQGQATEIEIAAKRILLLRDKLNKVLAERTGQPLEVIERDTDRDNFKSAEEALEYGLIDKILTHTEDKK
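FRET quenching reversal measured ClpP activation: 10 microg/mL B. subtilis ClpP at pH 8 with the FRET-FV decapeptide, read at 430 nm after 320 nm excitation. The 20-min minus 0-min signal was scaled between DMSO/no-enzyme wells and ADEP (5.8 microM final).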
USP2a block: inhibitors of human ubiquitin-specific protease USP2a; hit rate 0.01% among 330,000; USP2 core, Ub-CHOP2 coupled fluorogenic reporter, 485/531; AID 463254; O75604; Potency, µM (series often up to 38.3 µM), inactives show top-dose activity change, negative = inhibition, usual class: inhibitors;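 note: potency is the fitted concentration of half-maximal effect; plate controls were DMSO wells for no effect and full inhibition by NEM control for full effect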
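USP2 core (10nM final) preincubated 30min RT with compound in 20mM Tris-HCl pH 8.0, 2mM CaCl2, 2mM beta-mercaptoethanol, 0.05% CHAPS; 25nM Ub-CHOP2 plus 25nM reporter substrate added, fluorescence (Ex485/Em531) read after 60min.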
IL-2 act: activates IL-2 in a cell-based reporter assay | IL-2 activation reporter assay, cell-based qHTS; stimulated with anti-CD3/CD4/CD28 beads; in transgenic mouse T cells | activation, % (series mostly up to about 46 µM) | hit rate 0.065% among 360,000; in the data active = activation above about 50%; inconclusive = mostly about 30% to 49%; note: 0% is about no effect
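Quantitative HTS in unstimulated transgenic mouse T cells, with memory T cells as non-tolerant control and PMA/ionomycin as tolerance-bypass control. Compound pretreatment lasted 60 minutes before 18 h bead stimulation; EGFP/DsRed fluorescence read.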
Starred values were filed as active, the others as inactive; ? = inconclusive; . = no result shown; [ ] = another dose, or the depositor's remark. This is a sample that favours compounds with a hit; in the whole collection about 1.9% have one here. Unless noted, calls come from the whole dose curve; as a rule, active = well fitted curve in the direction sought with a large enough effect; inconclusive = small, poorly fitted or top-dose-only effect, or another doubt; inactive = no such curve, though single readings can be large; an effect the other way counts as inactive or inconclusive.

SMILES	a7 integrin act	Pin1 inh	PKM2 activator	ClpP mod	USP2a block	IL-2 act
COc1ccc(C2=C(C)C(=O)N(Cc3ccc(C(=O)NCc4ccc(C)cc4)cc3)S2(=O)=O)cc1	.	-1%	.	-16%	.	.
CC1CCCCN1C(=O)c1cnn2c1NC(=C1CC1)C=C2C(F)F (stereo unspecified)	.	.	.	-13%	.	.
CN(C)c1cccc(S(=O)(=O)N2CCCN(S(=O)(=O)c3ccc4c(c3)OCCO4)CC2)c1	.	19%	.	.	.	.
COC(=O)c1[nH]c2ccccc2c1NC(=O)CN1CCN(C/C=C/c2ccccc2)CC1	-46%	6%	-10%	22µM*	0%	-2
O=C(N/N=C/c1cn(-c2ccccc2)nc1-c1cccs1)c1ccccc1F	-31%	18%	0%	?	-1%	-3
COc1cc(-c2cc(-c3nnco3)c3ccccc3n2)cc(OC)c1OC	4%	2%	.	13µM*	-2%	-1
COC(=O)c1ccccc1NC(=S)NC(NC(=O)c1ccco1)C(Cl)(Cl)Cl (stereo unspecified)	5%	5%	1%	-23%	-1%	-1
COc1ccc(C2Nc3ccccc3C(=O)N2Cc2ccccc2)cc1COc1cccc(Cl)c1 (stereo unspecified)	.	19%	.	.	.	.
Cc1cc2ccc(Cl)nc2nc1C	.	.	.	-4%	.	.
O=C(CSc1nc2ccccc2n1Cc1ccccc1Cl)N/N=C/c1ccccc1C(=O)O	-5%	8%	25µM*	0%	-8%	-1
CCCNC1=C(C)C(=O)CC1	-17%	-9%	-2%	32µM*	2%	0
COc1nnc(-c2ccc(N3CCOCC3)c(NC(=O)C3CCCCC3)c2)c2ccccc12	-14%	0%	14%	-1%	0%	-1
Cc1nc2ccc(NS(=O)(=O)c3ccc(C)c(C)c3)cc2s1	-44%	6%	?	1%	4%	-2
Cc1ccc(SCC(=O)Nc2ccc3oc(-c4ccc(F)cc4)nc3c2)cc1	.	-4%	.	3.5µM*	.	.
COC(=O)c1[nH]c2ccc(C)cc2c1NC(=O)NC1CCCCC1	3%	-3%	2%	?	0%	0
CCN(Cc1cc2cc(OC)ccc2[nH]c1=O)C(=O)Cc1ccc(OC)cc1	-11%	7%	0%	28µM*	0%	0
CCN1CCN(CC(=O)Nc2c(OC)cccc2OC)CC1	-5%	1%	.	22µM*	-1%	-2
O=[N+]([O-])c1ccc(NN=Cc2cccc3ccccc23)nc1	-12%	?	.	.	.	58*
CCOC(=O)C1=C(C)Nc2nnnn2C1c1cccc(OC)c1OC (stereo unspecified)	-9%	-2%	16µM*	-1%	0%	0
CCCn1c(C)nc2c(NCCCCN(C)C)nc(C)nc21	.	.	0%	.	.	.
CCOC(=O)c1c(-c2ccccc2)csc1NC(=O)/C(C#N)=C/c1ccc(OC)c(OC)c1	23%	?	4%	1%	2%	0
Cc1ccc(C(=O)C[n+]2ccc(-c3nnc4n3CCC4)cc2)cc1	4%	-7%	4%	11µM*	2%	0
Cc1c(Cl)cccc1NC(=O)CSc1nc(=O)n(CCCN2CCOCC2)c2c1CCC2	-1%	-2%	.	20µM*	0%	-5
CC(C(=O)Nc1ncc2c(n1)CC(C)(C)CC2=O)N1C(=O)c2ccccc2C1=O (stereo unspecified)	2%	-2%	-2%	28µM*	2%	-1
COc1ccc(C(=O)OCC(=O)Nc2ccccc2)cc1[N+](=O)[O-]	-19%	3%	6%	1%	1%	0
SMILES	a7 integrin act	Pin1 inh	PKM2 activator	ClpP mod	USP2a block	IL-2 act
COc1ccc(CCNC(=O)c2cnn3c2NC(=C2CC2)C=C3C(F)F)cc1OC	.	.	.	-1%	.	.
Cc1cc2oc(=O)c(CC(=O)O)c(C)c2c2occ(-c3ccc(F)cc3)c12	.	1%	.	28µM*	.	.
Cc1oc2c(C)c(O)ccc2c(=O)c1-c1nncn1-c1ccccc1	-35%	?	18µM*	-1%	4%	0
COc1ccc(Nc2cc3n(c(=O)n2)CCc2cc(OC)c(OC)cc2-3)cc1	-24%	1%	.	0%	1%	-2
CCc1nc(NCc2ccccc2)c(C#N)c2c1CCCC2	19%	-1%	-7%	3%	3%	0
O=S(=O)(c1ccc2c(c1)OCCO2)N1CCN(Cc2ccccc2)CC1	-10%	1%	7%	1%	0%	-1
Cc1ccc2cc(C#N)c(SCC(=O)NNC(=O)Cc3ccccc3)nc2c1	11%	0%	1%	28µM*	-1%	4
C=C1C=C(C(F)F)n2ncc(C(=O)NCc3ccccc3OC)c2N1	.	.	.	3%	.	.
CCOC(=O)C1Cn2c(nc3c(c2=O)C(C)(C)Cc2ccccc2-3)S1 (stereo unspecified)	-13%	8%	-7%	-17%	-1%	-1
Cc1ccc(NC(=O)CN2C(=O)N/C(=C/c3ccc(C)s3)C2=O)cc1	7%	?	24%	0%	11%	53*
COC(=O)c1c(NC(=O)C2COc3ccccc3O2)sc2c1CCN(Cc1ccccc1)C2 (stereo unspecified)	-12%	?	1%	20µM*	6%	-2
Clc1cccc[n+]1CCc1ccccc1	.	.	.	-10%	.	.
CC(=O)c1cccc(NC(=O)C(=O)Nc2cccc3ccccc23)c1	8.9µM*	6%	-17%	1%	1%	-6
Cc1occc1-c1nnc(SCC(=O)c2c[nH]c3ccccc23)n1C	-17%	9%	25µM*	1%	3%	-1
CCN(C(=O)CSc1nnc(-c2cccs2)n1N)c1c(N)n(Cc2ccccc2)c(=O)[nH]c1=O	-11%	6%	.	35µM*	0%	-1
C=CCCN(Cc1ccc(OC)cc1)S(=O)(=O)c1ccccc1Br	.	-3%	.	.	.	.
COc1ccc(SCC(Cc2ccccc2)N2CCN(CCc3ccccc3)CCC2=O)cc1 (stereo unspecified)	.	24%	.	.	.	.
N=C1CCCN1CC(=O)c1ccc(Cl)cc1	22%	0%	4%	2%	7%	0
Nc1c(S(=O)(=O)c2cccc(Cl)c2)c2nc3ccccc3nc2n1CCN1CCOCC1	-5%[7.66 µM]	3%	2%	32µM*	-1%	-1
CCC1(C)Cc2ccccc2C(Nc2c(C)n(C)n(-c3ccccc3)c2=O)=N1 (stereo unspecified)	19%	-9%	-7%	14µM*	4%	0
O=C(OCC#CCSc1nnc(-c2cccc3ccccc23)o1)c1cc2ccccc2s1	.	2%	.	.	.	.
CNc1ccc(C=O)cc1I	.	.	.	-6%	.	.
